Calls of active or inactive are those of the source. The calls were made as follows: active = hit-call score of the fitted dose curve at least 0.9, where 1 is the maximum; inactive = score below 0.9.
Tests used:
Settings in all cases: mRNA level, 48 h; actives raise or lower the signal
[1] = read-out: Insulin Like Growth Factor 1 (IGF1), IGF1 (gene 3479); assay: LTEA_HepaRG_IGF1: Life Technologies and Expression Analysis (LTEA) Assay for Insulin Like Growth Factor 1 (IGF1) using HepaRG (AID 2283506)
Method in brief: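 Differentiated HepaRG cells in serum-free induction medium, exposed 48 h in duplicate to 8 half-log concentrations up to 100 uM in 0.5% DMSO. IGF1 mRNA by Fluidigm qRT-PCR, normalised to ACTB, GAPDH and POLR2A.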

[2] = read-out: Intercellular Adhesion Molecule 1 (ICAM1), ICAM1 (gene 3383); assay: LTEA_HepaRG_ICAM1: Life Technologies and Expression Analysis (LTEA) Assay for Intercellular Adhesion Molecule 1 (ICAM1) using HepaRG (AID 2283507)
Method in brief: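 Differentiated human HepaRG cells in serum-free induction medium exposed 48 h in duplicate to 8 half-log concentrations (top 100 uM, 0.5% DMSO). ICAM1 mRNA quantified by TaqMan qRT-PCR, normalized to ACTB, GAPDH and POLR2A; bidirectional fitting versus DMSO.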

[3] = read-out: Insulin-like growth factor-binding protein 1 (IGFBP1), IGFBP1 (gene 3484); assay: LTEA_HepaRG_IGFBP1: Life Technologies and Expression Analysis (LTEA) Assay for Insulin-like growth factor-binding protein 1 (IGFBP1) using HepaRG (AID 2283508)
Method in brief: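 HepaRG cells, plated 48 h then switched to serum-free induction medium, exposed in duplicate for 48 h to 8-point half-log series from 100 uM in 0.5% DMSO. mRNA measured by qRT-PCR, normalized to ACTB/GAPDH/POLR2A; bidirectional fit versus DMSO.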

[4] = read-out: Interleukin 6 (IL6), IL6 (gene 3569); assay: LTEA_HepaRG_IL6: Life Technologies and Expression Analysis (LTEA) Assay for Interleukin 6 (IL6) using HepaRG (AID 2283509)
Method in brief: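 HepaRG cells exposed in duplicate for 48 h to eight half-log concentrations, top 100 uM, in 0.5% DMSO serum-free induction medium. mRNA measured by qRT-PCR, normalized to ACTB, GAPDH and POLR2A. Bidirectional fit versus DMSO.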

[5] = read-out: Interleukin 6 Receptor (IL6R), IL6R (gene 3570); assay: LTEA_HepaRG_IL6R: Life Technologies and Expression Analysis (LTEA) Assay for Interleukin 6 Receptor (IL6R) using HepaRG (AID 2283510)
Method in brief: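 Differentiated HepaRG cells, plated 48 h, then exposed in duplicate for 48 h in serum-free induction medium to 8 half-log concentrations (top 100 uM, 0.5% DMSO). IL6R mRNA measured by TaqMan qRT-PCR, normalized to ACTB/GAPDH/POLR2A; bidirectional fit vs DMSO.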

[6] = read-out: Potassium channel subfamily K member 1 (KCNK1), KCNK1 (gene 3775); assay: LTEA_HepaRG_KCNK1: Life Technologies and Expression Analysis (LTEA) Assay for Potassium channel subfamily K member 1 (KCNK1) using HepaRG (AID 2283511)
Method in brief: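 Differentiated HepaRG cells, 48 h exposure in serum-free induction medium with 0.5% DMSO; 8 concentrations, half-log from 100 uM, duplicate. KCNK1 mRNA by qRT-PCR, normalized to ACTB, GAPDH, POLR2A; bidirectional fit vs DMSO.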

[7] = read-out: Keratin 19 (KRT19), KRT19 (gene 3880); assay: LTEA_HepaRG_KRT19: Life Technologies and Expression Analysis (LTEA) Assay for Keratin 19 (KRT19) using HepaRG (AID 2283512)
Method in brief: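 Differentiated HepaRG cells in serum-free induction medium, exposed 48 h in duplicate to 8 half-log concentrations up to 100 uM in 0.5% DMSO. KRT19 mRNA by qRT-PCR, normalized to ACTB, GAPDH, POLR2A; bidirectional fit vs DMSO.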

[8] = read-out: JUN Transcription Factor, JUN (gene 3725); assay: LTEA_HepaRG_JUN: Life Technologies and Expression Analysis (LTEA) Assay for JUN Transcription Factor using HepaRG (AID 2283513)
Method in brief: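 HepaRG cells, 48 h post-plating, exposed 48 h in serum-free induction medium to 8-point half-log series (top 100 uM, 0.5% DMSO), duplicate; mRNA by qRT-PCR (TaqMan, Fluidigm), normalized to ACTB/GAPDH/POLR2A; bidirectional fit vs DMSO.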

[9] = read-out: Lipase C (LIPC), LIPC (gene 3990); assay: LTEA_HepaRG_LIPC: Life Technologies and Expression Analysis (LTEA) Assay for Lipase C (LIPC) using HepaRG (AID 2283514)
Method in brief: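 HepaRG cells, 48 h after plating, treated in duplicate for 48 h in serum-free induction medium over 8 half-log concentrations from 100 uM, 0.5% DMSO. LIPC mRNA by TaqMan qRT-PCR normalized to ACTB/GAPDH/POLR2A; bidirectional fit versus DMSO.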

[10] = read-out: Lipoprotein lipase (LPL), LPL (gene 4023); assay: LTEA_HepaRG_LPL: Life Technologies and Expression Analysis (LTEA) Assay for Lipoprotein lipase (LPL) using HepaRG (AID 2283515)
Method in brief: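 Differentiated HepaRG cells, plated 48 h, then exposed 48 h in serum-free induction medium to 8 concentrations (top 100 uM, half-log steps) in 0.5% DMSO, duplicate. LPL mRNA measured by qRT-PCR, normalized to ACTB, GAPDH and POLR2A.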

[11] = read-out: matrix metalloproteinase-10 (MMP10), MMP10 (gene 4319); assay: LTEA_HepaRG_MMP10: Life Technologies and Expression Analysis (LTEA) Assay for matrix metalloproteinase-10 (MMP10) using HepaRG (AID 2283517)
Method in brief: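 Differentiated HepaRG cells in serum-free induction medium exposed 48 h in duplicate to 8-point half-log series up to 100 uM in 0.5% DMSO. mRNA quantified by qRT-PCR, normalised to ACTB, GAPDH, POLR2A; bidirectional fit versus DMSO.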

MYC, MYC (gene 4609) = assay: LTEA_HepaRG_MYC: Life Technologies and Expression Analysis (LTEA) Assay for MYC using HepaRG (AID 2283518)
Method in brief: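 Differentiated HepaRG cells exposed 48 h in serum-free induction medium to 8 concentrations (top 100 uM, half-log steps; 0.5% DMSO), duplicate. MYC mRNA measured by Fluidigm qRT-PCR, normalized to ACTB, GAPDH, POLR2A; bidirectional fit versus DMSO.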

[12] = read-out: Paternally Expressed 10 (PEG10), PEG10 (gene 23089); assay: LTEA_HepaRG_PEG10: Life Technologies and Expression Analysis (LTEA) Assay for Paternally Expressed 10 (PEG10) using HepaRG (AID 2283520)
Method in brief: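 Differentiated HepaRG cells exposed 48 h in serum-free induction medium to eight half-log concentrations topping at 100 uM, 0.5% DMSO, in duplicate. PEG10 mRNA quantified by TaqMan qRT-PCR, normalized to ACTB, GAPDH and POLR2A; bidirectional fit versus DMSO.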

[13] = read-out: Protein phosphatase 2A (PPP2R4), PTPA (gene 5524); assay: LTEA_HepaRG_PPP2R4: Life Technologies and Expression Analysis (LTEA) Assay for Protein phosphatase 2A (PPP2R4) using HepaRG (AID 2283522)
Method in brief: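 Differentiated human HepaRG cells in serum-free induction medium were exposed 48 h to 8 concentrations (top 100 µM, half-log steps, duplicate) in 0.5% DMSO. PPP2R4 mRNA was measured by TaqMan qRT-PCR, normalised to ACTB, GAPDH and POLR2A, and fitted bidirectionally versus DMSO.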

[14] = read-out: Phosphatase and tensin (PTEN), PTEN (gene 5728); assay: LTEA_HepaRG_PTEN: Life Technologies and Expression Analysis (LTEA) Assay for Phosphatase and tensin (PTEN) using HepaRG (AID 2283523)
Method in brief: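 HepaRG cells, 48 h after plating, exposed in duplicate for 48 h in serum-free induction medium to 8 half-log concentrations up to 100 uM (0.5% DMSO). PTEN mRNA by qRT-PCR, normalized to ACTB, GAPDH, POLR2A; bidirectional fit versus DMSO.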

[15] = read-out: solute carrier (SLC22A1), SLC22A1 (gene 6580); assay: LTEA_HepaRG_SLC22A1: Life Technologies and Expression Analysis (LTEA) Assay for solute carrier (SLC22A1) using HepaRG (AID 2283524)
Method in brief: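 Differentiated human HepaRG cells in serum-free induction medium, exposed 48 h in duplicate to 8-point half-log series from 100 µM top in 0.5% DMSO. SLC22A1 mRNA by TaqMan qRT-PCR normalized to ACTB, GAPDH, POLR2A; bidirectional fit versus DMSO.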

[16] = read-out: Pyruvate Dehydrogenase Kinase 4 (PDK4), PDK4 (gene 5166); assay: LTEA_HepaRG_PDK4: Life Technologies and Expression Analysis (LTEA) Assay for Pyruvate Dehydrogenase Kinase 4 (PDK4) using HepaRG (AID 2283525)
Method in brief: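 HepaRG cells plated 48 h, then switched to serum-free induction medium and exposed in duplicate for 48 h to 8 half-log concentrations from 100 uM in 0.5% DMSO. PDK4 mRNA measured by qRT-PCR, normalized to ACTB, GAPDH and POLR2A; bidirectional fit versus DMSO.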

[17] = read-out: MicroRNA 122 (MIR122), gene 406906; assay: LTEA_HepaRG_MIR122: Life Technologies and Expression Analysis (LTEA) Assay for MicroRNA 122 (MIR122) using HepaRG (AID 2283516); also: the transcript read is the microRNA miR-122
Method in brief: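 Differentiated human HepaRG cells in serum-free induction medium exposed 48 h to 8 half-log concentrations from 100 uM in 0.5% DMSO, duplicate. MIR122 quantified by Fluidigm TaqMan qRT-PCR, normalised to ACTB, GAPDH, POLR2A; fold change fitted bidirectionally versus DMSO.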

[18] = read-out: Nuclear factor NF-kappa-B p105 subunit (Homo sapiens) (UniProt P19838); assay: LTEA_HepaRG_NFKB1: Life Technologies and Expression Analysis (LTEA) Assay for Nuclear Factor Kappa B Subunit 1 (NFKB1) using HepaRG (AID 2283521);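 also: TaqMan qRT-PCR transcript normalised to ACTB GAPDH and POLR2A housekeeping genes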
Method in brief: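 NFKB1 transcript was measured by TaqMan qRT-PCR on Fluidigm arrays, normalised to three housekeeping genes and fitted in both directions against 0.5% DMSO. HepaRG cells were dosed in duplicate for 48 h in serum-free induction medium, eight half-log steps from 100 uM.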

Measured: outcome

Nuclear factor NF-kappa-B p105 subunit (Homo sapiens), sequence (P19838 whole entry, looked up): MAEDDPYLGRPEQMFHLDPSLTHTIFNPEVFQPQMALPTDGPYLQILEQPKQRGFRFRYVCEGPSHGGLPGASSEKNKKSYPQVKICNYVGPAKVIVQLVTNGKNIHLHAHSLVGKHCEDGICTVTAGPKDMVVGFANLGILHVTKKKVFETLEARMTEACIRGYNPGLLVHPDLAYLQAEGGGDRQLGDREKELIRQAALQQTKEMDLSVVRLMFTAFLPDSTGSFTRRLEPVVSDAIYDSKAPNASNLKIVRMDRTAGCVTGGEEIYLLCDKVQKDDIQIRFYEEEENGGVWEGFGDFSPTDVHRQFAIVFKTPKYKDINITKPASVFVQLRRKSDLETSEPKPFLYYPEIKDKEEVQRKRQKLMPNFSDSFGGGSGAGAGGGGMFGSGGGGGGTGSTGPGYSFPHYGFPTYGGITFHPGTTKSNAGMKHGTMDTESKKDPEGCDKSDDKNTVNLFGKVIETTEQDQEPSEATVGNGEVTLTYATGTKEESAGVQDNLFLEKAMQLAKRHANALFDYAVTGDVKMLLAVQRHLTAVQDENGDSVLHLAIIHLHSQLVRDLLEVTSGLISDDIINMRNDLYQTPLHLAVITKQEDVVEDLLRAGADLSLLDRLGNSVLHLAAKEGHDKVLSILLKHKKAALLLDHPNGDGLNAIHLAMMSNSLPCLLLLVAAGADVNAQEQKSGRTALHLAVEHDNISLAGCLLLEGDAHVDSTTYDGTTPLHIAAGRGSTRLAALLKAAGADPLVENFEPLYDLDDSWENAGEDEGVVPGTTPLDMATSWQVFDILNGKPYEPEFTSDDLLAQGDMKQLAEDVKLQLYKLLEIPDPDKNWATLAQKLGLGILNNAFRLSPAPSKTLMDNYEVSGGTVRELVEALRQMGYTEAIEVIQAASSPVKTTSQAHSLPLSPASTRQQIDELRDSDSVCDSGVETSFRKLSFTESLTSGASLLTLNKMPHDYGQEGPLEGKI

Cc1ccc(C(C)C)cc1
inactive: [1] | [2] | [3] | [4] | [5] | [6] | [7] | [8] | [9] | [10] | [11] | MYC, MYC (gene 4609) | [12] | [13] | [14] | [15] | [16]

CCCCCCCCN(C)CCCCCCCC
inactive: [1] | [2] | [3] | [4] | [5] | [6] | [7] | [8] | [9] | [10] | [17] | [11] | MYC, MYC (gene 4609) | [12] | [18] | [13] | [14] | [15] | [16]

CCCC(=O)OCCC(C)C
inactive: [1] | [2] | [3] | [4] | [5] | [6] | [8] | [9] | [10] | [17] | [11] | MYC, MYC (gene 4609) | [12] | [18] | [13] | [14] | [15] | [16]
